An excerpt weighted towards active compounds, which were near 3.1% of everything screened.
ABHD5 PLIN5 PPI = ABHD5-PLIN5 protein interaction inhibition | Split G. princeps luciferase complementation, luminescence, 4 h | AID 602281 | 360,000 tested, 0.78% active | Q00G26+Q8WTS1 | inhibition, % at 4 µM;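 active = inhibition above the mean inhibition across every tested compound plus 3 SD, cut at about 22% in these data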;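 also: 0% = DMSO only wells and the 100% control is not disclosed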
Target sequence (Q00G26 whole entry, looked up): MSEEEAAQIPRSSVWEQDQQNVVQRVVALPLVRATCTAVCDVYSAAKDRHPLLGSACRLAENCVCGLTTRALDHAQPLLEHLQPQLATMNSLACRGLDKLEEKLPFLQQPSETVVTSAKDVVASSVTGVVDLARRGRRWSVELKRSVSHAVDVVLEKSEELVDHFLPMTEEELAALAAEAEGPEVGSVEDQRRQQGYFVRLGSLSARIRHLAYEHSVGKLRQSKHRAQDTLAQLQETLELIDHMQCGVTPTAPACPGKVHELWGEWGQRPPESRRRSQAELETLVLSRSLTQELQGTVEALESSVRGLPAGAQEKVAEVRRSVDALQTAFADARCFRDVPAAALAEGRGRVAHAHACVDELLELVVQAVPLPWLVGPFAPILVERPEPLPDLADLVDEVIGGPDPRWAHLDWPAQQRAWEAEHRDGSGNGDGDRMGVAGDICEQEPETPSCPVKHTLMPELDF
Target sequence (Q8WTS1 whole entry, looked up): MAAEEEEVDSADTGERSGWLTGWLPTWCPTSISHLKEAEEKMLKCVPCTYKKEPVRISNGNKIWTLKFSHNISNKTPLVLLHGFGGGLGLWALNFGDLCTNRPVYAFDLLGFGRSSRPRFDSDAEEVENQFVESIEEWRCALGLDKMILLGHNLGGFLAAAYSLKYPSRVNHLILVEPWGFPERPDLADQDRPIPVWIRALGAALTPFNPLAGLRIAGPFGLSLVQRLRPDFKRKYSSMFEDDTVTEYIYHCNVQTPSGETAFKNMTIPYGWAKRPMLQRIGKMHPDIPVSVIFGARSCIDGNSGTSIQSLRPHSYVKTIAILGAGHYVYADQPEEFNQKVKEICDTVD
CF NFkB block = cystic fibrosis NF-kB activation inhibition; KKLEB NF-kB-GFP reporter, PAF-induced, GFP fluorescence overnight; AID 588850; inhibition, % at 5 µM; 360,000 tested, 0.86% active;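 active = at least 50% inhibition at 5 µM, scaled per plate between neutral and stimulator controls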;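 also: PAF is a Pseudomonas aeruginosa culture filtrate used as stimulus; plate controls were PAF-stimulated DMSO wells for no effect and unstimulated DMSO wells for full effect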
Peg3 prom inh = reduces Peg3 promoter-driven luciferase expression in HeLa | HeLa PEG-Prom luciferase reporter, luminescence, overnight | inhibition, % at 20 µM | 360,000 tested, 1.7% active;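 active = inhibition of at least 50% at 20 µM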
TRPM1 prom inh = reduces MITF-dependent TRPM1 promoter luciferase signal; SK-MEL-5 TRPM1 promoter luciferase, 24 h; inhibition, % at 12.5 µM; 330,000 tested, 0.83% active; AID 488899;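 active = mean inhibition across replicates of 60% or more, whatever share of single replicates reaches that level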
KKLEB tox = reduces viability of KKLEB cystic fibrosis airway cells. KKLEB CF airway cells viability, ATPlite luminescence, overnight; active compounds read low; cells stimulated with P. aeruginosa culture filtrate. activity change (cytotoxicity), % at 5 µM. 360,000 tested, 0.36% active. AID 602141;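 active = corrected activity change at or below -50% at 5 µM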
HIF-2a inh = blocks HIF-2a reporter activity; inhibition, % at 18.8 µM; 786-0 RCC cells HIF-2a reporter, luciferase luminescence, overnight; 360,000 tested, 0.72% active;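 active = inhibition of the luminescence signal of 40% or more relative to plate controls, in a single-dose primary screen at 18.75 µM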
* hit, by the source's call; u = inconclusive; x = not tested or not shown.

SMILES | ABHD5 PLIN5 PPI | CF NFkB block | Peg3 prom inh | TRPM1 prom inh | KKLEB tox | HIF-2a inh
CCOC(=O)c1cnc(N2CCN(C(=O)OCC)CC2)[nH]c1=O | 3 | 0 | 8 | 5 | -5 | 7
CCCCOC(=O)Cn1c(=O)n(CC(=O)OCCCC)c2ccccc21 | -5 | 10 | 1 | 5 | -5 | 17
O=C(Nc1ccccc1NC(=O)c1c(F)c(F)c(F)c(F)c1F)c1c(F)c(F)c(F)c(F)c1F | -2 | 10 | 68* | 13 | -4 | 14
CCOc1ccc2nc(NC3=NC(c4ccc(OC)cc4)CC(=O)N3)nc(C)c2c1 (centres undefined) | 1 | 11 | 62* | u | -16 | 14
CCN(Cc1ccccc1)S(=O)(=O)c1ccc(C(=O)N(CCCN(C)C)c2nc3ccc(F)cc3s2)cc1 | 13 | 13 | 2 | 91* | 1 | -1
CC1Cc2ccccc2N1S(=O)(=O)c1cccc(C(=O)NCCCO)c1 (centres undefined) | 7 | -12 | 11 | -5 | 12 | 7
O=C(O)c1cccc(N/N=C/c2ccc(-c3ccccc3)cc2)c1 | 12 | 16 | -43 | 24 | 12 | 8
O=S(=O)(c1ccc(NC(=S)N/N=C/c2c3ccccc3cc3ccccc23)cc1)N1CCOCC1 | -11 | -34 | -44 | 38 | 1 | -62
COc1cccc(-c2cc(C(=O)Nc3ccncc3)c3ccccc3n2)c1 | 5 | -35 | 5 | 20 | 7 | -2
Cc1cc(Br)cc(/C=N/NC(=O)c2ccc3c(c2)OCO3)c1O | -3 | 8 | -55 | 7 | 0 | -156
CC12C=CC(=O)C=C1CCC1C3CCC(O)(C(=O)CO)C3(C)CC(O)C12F (centres undefined) | -3 | 70* | -7 | -13 | 36 | 12
Cc1cccc(OCCOC(=O)c2ccc(F)c(S(=O)(=O)N3CCOCC3)c2)c1 | 5 | -2 | -1 | 2 | 6 | -2
COc1cccc(OCc2cc(/C=N/Nc3ccc(C(=O)O)cc3)ccc2OC)c1 | 3 | 32 | -138 | 6 | -6 | -33
CCCc1sc(N/N=C/c2ccccn2)nc1-c1ccc(F)cc1 | -12 | 36 | -42 | 63* | -51* | -95
COc1ccc(-c2ccc3c(c2)S(=O)(=O)c2cccc(C(=O)NCCOc4ccccc4Cl)c2C3=O)cc1OC | 4 | 0 | 87* | 69* | -22 | -15
CCCc1c(C(=O)N/N=C(\C)CCc2ccccc2)nnn1-c1nonc1N | -2 | -2 | -15 | 5 | 3 | 2
O=c1c2c3nc4ccccc4nc3n(-c3ccc4c(c3)OCCO4)c2ncn1C1CCCC1 | -1 | 16 | 59* | 82* | -12 | -1
CCOC(=O)c1c(N2C(=O)C3C4C=CC(O4)C3C2=O)sc2c1CCCC2 (centres undefined) | 15 | 23 | 51* | 1 | -13 | 10
CCN(CC)CCCNC(=S)N1CCN(c2nc(-c3ccc(F)cc3)cs2)CC1 | 3 | 13 | 71* | 10 | -10 | -5
CCOc1ccccc1/C=N/NC(=O)c1c(C)nc2ccc(Br)cn12 | -1 | 22 | -1 | -8 | 6 | 13
COc1ccc(Sc2ccc(-c3nc4cnccn4c3NC3CCCCC3)cc2OC)cc1 | -5 | 3 | 63* | 0 | -6 | 15
CN(C)CCCNc1nc2cc(-c3cccc(C(F)(F)F)c3)sc2c(=O)n1C | 3 | -13 | 96* | x | -5 | -50
O=C(CCCc1ccccc1)NC1CC1 | -3 | -2 | -18 | -6 | -4 | -28
Cc1cc(C)cc(N(CCC#N)C(=O)CSc2n[nH]c(N)n2)c1 | 6 | 13 | 15 | 4 | -5 | 6
COc1ccc(COC(=O)c2cc([N+](=O)[O-])ccc2N2CCOCC2)cc1F | 1 | 55* | -5 | 66* | -23 | 29
SMILES | ABHD5 PLIN5 PPI | CF NFkB block | Peg3 prom inh | TRPM1 prom inh | KKLEB tox | HIF-2a inh
CCc1nc2ccc(C(=O)NCCc3ccccn3)cn2c1N(C)Cc1cccs1 | -3 | 1 | 2 | x | -5 | -5
CCN1C(=O)C(CC(=O)Nc2ccc(Br)cc2)N(CCCc2ccccc2)C1=S (centres undefined) | -7 | 1 | 58* | 10 | -3 | -5
NC(=O)c1nc(-c2ccco2)nc2c1[nH]c(=O)n2-c1ccc(Cl)c(Cl)c1 | 6 | -12 | 80* | 5 | 3 | 17
COc1ccc(NC(=O)c2cccc([N+](=O)[O-])c2)cc1 | -1 | 3 | -156 | -18 | 5 | -156
CN(C#N)c1nc(Cl)nc(Nc2cccc(Cl)c2)n1 | 4 | 15 | 99* | 8 | -2 | 14
Cc1ccc(C(C(=O)NCc2ccco2)N(C(=O)CNC(=O)c2cccs2)c2c(C)cc(C)cc2C)cc1 (centres undefined) | 2 | 28 | 58* | 32 | -34 | 6
Cc1ccccc1-c1nc(CN2CCC(C(=O)NCCCN3CCCC(C)C3)CC2)c(C)o1 (centres undefined) | 0 | 8 | 23 | 94* | -4 | 5
O=C(N=Nc1c(O)[nH]c2ccc(Cl)cc12)c1cc(-c2cccs2)nc2ccccc12 | 2 | -5 | 70* | 19 | 4 | -18
COc1ccc(Cl)cc1C(Nc1cccnc1)c1ccc2cccnc2c1O (centres undefined) | 23* | 11 | 35 | 29 | -44 | 32
Nc1nc(Nc2ccc(Cl)cc2)nc2ccccc12 | 2 | 8 | -48 | 4 | -55* | -76
C=C[C@H]1C(C(=O)OCC)=CC[C@@H](c2ccccc2)N1S(=O)(=O)c1ccc(C)cc1 | -13 | 34 | 29 | x | -16 | 24
N#Cc1ccc(C(=O)Nc2nc3ccccc3[nH]2)cc1 | -6 | 14 | -279 | -50 | 1 | -187
CN(C)CCCNC(=O)CC1C[C@H](C(=O)N2CCCCC2)[C@@]2(CCc3ccccc3)c3[nH]c4ccccc4c3CCN2C1=O (some centres undefined) | 8 | 10 | 93* | 60 | 4 | -13
Fc1ccc(OCc2nn[nH]n2)c(F)c1 | 0 | -18 | -1 | 10 | -1 | 11
Cc1ccc2cccc(OCC(=O)N3CC(C)CC(C)C3)c2n1 (centres undefined) | 9 | -2 | 2 | 5 | 0 | 9
CC(NC(=O)OC(C)(C)C)C(=O)Oc1cc2oc(=O)cc(-c3ccccc3)c2cc1Cl (centres undefined) | -4 | 82* | -7 | -1 | -18 | -18
COC(=O)c1ncccc1SC | -1 | -4 | 4 | 1 | -3 | 7
COc1ccc(OC)c(N=Nc2c(O)c3ccccc3[nH]c2=O)c1 | -2 | 6 | 70* | 26 | -20 | 5
CC1CCCN(CCCNC(=O)c2cc3c(Cl)nc4ccccc4c3s2)C1 (centres undefined) | 17 | -12 | 92* | -6 | -22 | 25
Cc1cccc(C(=O)NC(C(=O)Nc2ccccc2N2CCOCC2)C(C)C)c1 (centres undefined) | 0 | 1 | 16 | 7 | 1 | 18

Compound activity: PubChem, several laboratories
